Screening results from PubChem BioAssay.
Rtt109 Vps75: inhibitors of Candida albicans Rtt109/Vps75 histone acetyltransferase. inhibition, % at 34.9 µM. actives 0.16% (n = 330,000). AID 540336. purified Rtt109/Vps75, ThioGlo CoA-SH fluorescence, 4 h. Q5AAJ8;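 active = inhibition of at least 50% in every replicate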
LANA-H2B inh: blocks KSHV LANA binding to histone H2A/H2B; Q9QR71; cell-free LANA-H2A/H2B peptide, fluorescence polarization; inhibition, % (concentration not given with the values); actives 0.6% (n = 320,000); AID 2629; in the data active = inhibition mostly above about 10%, no sharp cut-off; inactive = mostly below about 6.7%
ABHD5-PLIN5 inh: ABHD5-PLIN5 protein interaction inhibition; Q00G26+Q8WTS1; Split G. princeps luciferase complementation, luminescence, 4 h; inhibition, % at 4 µM; actives 0.78% (n = 360,000);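 active = inhibition above the mean inhibition across every tested compound plus 3 SD, cut at about 22% in these data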;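 note: 0% = DMSO only wells and the 100% control is not disclosed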
PRMT1 FP inh: blocks human protein arginine methyltransferase 1 | inhibition, % at 2.79 µM | recombinant PRMT1, activity-based probe fluorescence polarization | AID 652257 | actives 1.3% (n = 370,000);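 active = inhibition above about 21% made by adding two undisclosed values, limit read from the data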
rCAG binder: r(CAG) repeat RNA binding; inhibition, % at 3 µM; TO-PRO-1 dye displacement fluorescence; actives 1.3% (n = 370,000);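 active = inhibition above the plate cutoff, the mean of all test compounds on that plate plus 3 SD, cut at about 35% in these data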;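 note: 0% = DMSO alone and 100% = 100 µM mitoxantrone as full dye displacement; higher means more dye released from RNA so lower well fluorescence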
ALR inh: human ALR oxidase inhibition via reduced H2O2; purified ALR, DTT oxidation, H2O2 HRP-luminol luminescence; actives 3.8% (n = 290,000); inhibition, % (no concentration beside the values); P55789;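 active = mean replicate inhibition above about 79%, with every replicate also reaching it, limit read from the data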
Target sequence (P55789 whole entry, looked up): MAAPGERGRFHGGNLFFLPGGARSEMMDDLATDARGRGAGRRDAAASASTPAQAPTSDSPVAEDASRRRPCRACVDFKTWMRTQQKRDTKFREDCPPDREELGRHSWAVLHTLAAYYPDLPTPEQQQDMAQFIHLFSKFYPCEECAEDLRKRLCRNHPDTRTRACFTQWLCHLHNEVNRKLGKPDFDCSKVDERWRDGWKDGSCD
* hit, by the source's call. Sampled rows, rich in hits. Any-hit rate of the full collection: about 5.9%.

How did O=S1(=O)CCN(c2ccccc2CC(c2c[nH]c3ccccc23)c2c[nH]c3ccccc23)CC1 do in these assays?
Rtt109 Vps75: 3.6; ABHD5-PLIN5 inh: 5.0; PRMT1 FP inh: 5.3; rCAG binder: 11.3

Results for COc1ccc(-c2nc(CN3CCC(C(=O)NC4CCCc5ccccc54)CC3)c(C)o2)cc1OC (stereo not given) ?
Rtt109 Vps75: -1.0; ABHD5-PLIN5 inh: -2.9; PRMT1 FP inh: 3.1; rCAG binder: -3.4

What do the screens show for `CCOc1ccc(N(CC(=O)Nc2c(C)n(C)n(-c3ccccc3)c2=O)S(=O)(=O)c2ccc(C(C)(C)C)cc2)cc1`?
PRMT1 FP inh: 0.7; rCAG binder: 3.9

How did CN(Cc1ccccc1)C(=O)OCc1cn(Cc2cccc(Cl)c2)nn1 do in these assays?
PRMT1 FP inh: 2.4; rCAG binder: 2.6

Results for COC(=O)[C@]12C[C@H](CC(=O)NCc3ccccc3)C(=O)N(CCc3ccc(OC)c(OC)c3)C1=C[C@H](COCc1ccccc1)O[C@@H]2C ?
PRMT1 FP inh: -1.7; rCAG binder: 6.1

How did CCNC(=S)Nc1ccc(N2CCCCC2)cc1 do in these assays?
Rtt109 Vps75: 2.4; LANA-H2B inh: 2.6; ABHD5-PLIN5 inh: -9.2; PRMT1 FP inh: 5.6; rCAG binder: -2.9; ALR inh: 98.6*

Results for CC1(C)OC(c2ccccc2)=C/C(=C/C=N/NC(=O)c2ccncc2)O1 ?
Rtt109 Vps75: 19.2; LANA-H2B inh: 1.2; ABHD5-PLIN5 inh: -0.7; PRMT1 FP inh: -2.7; rCAG binder: -3.7; ALR inh: 98.1*

How did COc1cc(/C=C/C(=O)O)ccc1O do in these assays?
Rtt109 Vps75: -9.1; LANA-H2B inh: -9.2; ABHD5-PLIN5 inh: 4.2; PRMT1 FP inh: 3.6; rCAG binder: 0.7; ALR inh: 87.3*

How did CCCc1sc(N)nc1-c1ccc(C)cc1 do in these assays?
Rtt109 Vps75: -6.4; LANA-H2B inh: -2.4; ABHD5-PLIN5 inh: -8.4; PRMT1 FP inh: -0.3; rCAG binder: 9.2; ALR inh: 77.9*

How did Cc1cc(NC(=O)NC(=O)c2ccccc2NC(=O)C(C)N)ccc1Oc1ncc(Br)cn1 (stereo not given) do in these assays?
Rtt109 Vps75: -0.2; ABHD5-PLIN5 inh: -0.8; PRMT1 FP inh: 3.1; rCAG binder: 2.5

What do the screens show for `COc1ccc(CCNC(=O)c2cc3c(=O)n4cccc(C)c4nc3n(Cc3ccco3)c2=N)cc1OC`?
Rtt109 Vps75: 27.6; LANA-H2B inh: 9.6; ABHD5-PLIN5 inh: 15.8; PRMT1 FP inh: -3.4; rCAG binder: 7.7; ALR inh: 75.9*

What do the screens show for `COc1ccccc1/C=C1\C(=O)Nc2ccccc21`?
Rtt109 Vps75: 6.1; LANA-H2B inh: -3.8; ABHD5-PLIN5 inh: 18.9; PRMT1 FP inh: 0.6; rCAG binder: -0.4; ALR inh: 4.4

Results for COc1ccc(-n2c(O)c(/C=N/NS(=O)(=O)c3cccc([N+](=O)[O-])c3)c3ccccc3c2=O)cc1OC ?
Rtt109 Vps75: -4.2; LANA-H2B inh: -10.3; ABHD5-PLIN5 inh: 0.7; PRMT1 FP inh: 7.4; rCAG binder: 32.0; ALR inh: 88.7*

What do the screens show for `CCc1nnc(NC(=O)CSc2nnc(CNc3cccc(Cl)c3)n2CC)s1`?
Rtt109 Vps75: -0.6; LANA-H2B inh: -21.4; ABHD5-PLIN5 inh: -5.5; PRMT1 FP inh: -2.1; rCAG binder: 0.0; ALR inh: 3.7

Results for C(=N\Nc1nc2ccccc2s1)/c1cccs1 ?
Rtt109 Vps75: -11.4; LANA-H2B inh: -0.1; ABHD5-PLIN5 inh: -10.8; PRMT1 FP inh: 1.9; rCAG binder: 9.1; ALR inh: 89.0*

How did Cn1c(Cc2ccccc2)nnc1SCC(=O)c1ccc(Br)s1 do in these assays?
Rtt109 Vps75: -5.7; LANA-H2B inh: -1.0; ABHD5-PLIN5 inh: -5.3; PRMT1 FP inh: 9.1; rCAG binder: -2.6; ALR inh: 83.4*

What do the screens show for `COc1cccc(/C=C/C(=O)OCC(=O)c2ccc(C)c(C)c2)c1OC`?
Rtt109 Vps75: -5.8; LANA-H2B inh: 19.8*; ABHD5-PLIN5 inh: 2.6; PRMT1 FP inh: -0.6; rCAG binder: 1.8; ALR inh: 0.3

How did CCN(CC)C(=O)C1=C(C)N(Cc2ccccc2)C(=O)C(CC(=O)NCCCN(C)C)C1 (stereo not given) do in these assays?
ABHD5-PLIN5 inh: -7.3; PRMT1 FP inh: 5.6; rCAG binder: -0.2

What do the screens show for `COC(=O)[C@]1(CC(C)C)NC=C(C(=O)c2ccccc2)[C@@H]1c1cccs1`?
PRMT1 FP inh: -1.5; rCAG binder: 11.7
